Consider eight sequences from PMC7862700, “An all-to-all approach to the identification of sequence-specific readers for epigenetic DNA modifications on cytosine”.

Common to all, as to assay: DAPPL (digital affinity profiling via proximity ligation, sequencing); 10 mM Tris-HCl pH 7.5, 50 mM NaCl, 1 mM DTT, 4% glycerol, room temperature, 30 min; GST-TFs on glutathione beads, 16-mer random dsDNA library, 0.1% formaldehyde crosslink after washing; high values mean tight binding
Holding throughout (conditions): protein: recombinant; tags: N-terminal GST; dsDNA, one strand shown

In one assay the target is T1, ERF (Homo sapiens, UniProt P50548 1-548).
T1 sequence: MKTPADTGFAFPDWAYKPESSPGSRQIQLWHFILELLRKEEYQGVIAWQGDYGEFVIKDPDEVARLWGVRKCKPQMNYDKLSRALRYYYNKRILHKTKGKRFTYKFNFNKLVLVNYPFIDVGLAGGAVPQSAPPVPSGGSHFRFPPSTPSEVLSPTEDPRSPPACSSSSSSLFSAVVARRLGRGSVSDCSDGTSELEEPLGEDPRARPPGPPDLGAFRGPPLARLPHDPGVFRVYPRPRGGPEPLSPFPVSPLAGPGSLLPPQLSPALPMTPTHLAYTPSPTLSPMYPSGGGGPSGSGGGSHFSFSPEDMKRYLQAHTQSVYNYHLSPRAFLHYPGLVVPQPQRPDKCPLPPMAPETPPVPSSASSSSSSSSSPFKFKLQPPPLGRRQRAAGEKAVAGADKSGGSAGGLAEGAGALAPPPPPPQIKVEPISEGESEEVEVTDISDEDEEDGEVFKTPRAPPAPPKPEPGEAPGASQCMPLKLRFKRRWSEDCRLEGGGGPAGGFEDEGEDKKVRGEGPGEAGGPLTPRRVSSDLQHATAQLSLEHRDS
The procedure, abridged:
(§1)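 Human transcription factors carrying a GST fusion were produced in yeast, bound to glutathione beads, tagged with DNA barcodes and pooled together with a tag-only sample. Each pool was held with 200 nmole of a random double-stranded 16-mer DNA library in Tris/NaCl/DTT/glycerol buffer for 30 min at room temperature, then washed, crosslinked in 0.1% formaldehyde, proximity-ligated with BsaI/T4 ligase (1 h, 37 °C), PCR-amplified and sequenced on an Illumina NextSeq500. Binding signal is the read frequency of each hexamer for a given factor divided by its frequency in the tag-only sample.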

The target in the next assay is T2, ETV3L (Homo sapiens, UniProt Q6ZN32 1-361).
T2 sequence: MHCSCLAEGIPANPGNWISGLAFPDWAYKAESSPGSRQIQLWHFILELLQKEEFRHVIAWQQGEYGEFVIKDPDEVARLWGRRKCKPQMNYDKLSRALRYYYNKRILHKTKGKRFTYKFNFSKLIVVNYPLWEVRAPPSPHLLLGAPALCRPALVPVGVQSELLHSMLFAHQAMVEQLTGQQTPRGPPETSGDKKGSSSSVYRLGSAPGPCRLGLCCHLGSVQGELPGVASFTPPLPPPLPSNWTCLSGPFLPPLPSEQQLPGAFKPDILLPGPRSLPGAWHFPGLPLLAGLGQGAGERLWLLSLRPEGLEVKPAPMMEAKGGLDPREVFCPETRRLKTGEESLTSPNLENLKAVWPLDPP
The procedure, abridged:
as §1

In the next assay the target is T3, ETS2 (Homo sapiens, UniProt P15036 1-469).
T3 sequence: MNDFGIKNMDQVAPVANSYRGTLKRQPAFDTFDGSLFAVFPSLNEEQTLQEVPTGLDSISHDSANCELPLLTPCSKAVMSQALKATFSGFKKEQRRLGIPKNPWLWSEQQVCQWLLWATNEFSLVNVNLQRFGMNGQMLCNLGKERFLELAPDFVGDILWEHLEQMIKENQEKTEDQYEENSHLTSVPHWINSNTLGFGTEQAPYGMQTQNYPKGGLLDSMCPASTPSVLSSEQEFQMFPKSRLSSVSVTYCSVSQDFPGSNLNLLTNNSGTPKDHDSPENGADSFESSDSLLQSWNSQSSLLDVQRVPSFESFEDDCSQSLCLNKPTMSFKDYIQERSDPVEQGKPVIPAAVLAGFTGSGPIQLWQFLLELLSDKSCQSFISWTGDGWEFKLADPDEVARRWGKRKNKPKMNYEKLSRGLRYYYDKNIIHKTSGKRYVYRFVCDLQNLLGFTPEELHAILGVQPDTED
The method in brief:
as §1

The target in the next assay is T4, SPDEF (Homo sapiens, UniProt O95238 1-335).
T4 sequence: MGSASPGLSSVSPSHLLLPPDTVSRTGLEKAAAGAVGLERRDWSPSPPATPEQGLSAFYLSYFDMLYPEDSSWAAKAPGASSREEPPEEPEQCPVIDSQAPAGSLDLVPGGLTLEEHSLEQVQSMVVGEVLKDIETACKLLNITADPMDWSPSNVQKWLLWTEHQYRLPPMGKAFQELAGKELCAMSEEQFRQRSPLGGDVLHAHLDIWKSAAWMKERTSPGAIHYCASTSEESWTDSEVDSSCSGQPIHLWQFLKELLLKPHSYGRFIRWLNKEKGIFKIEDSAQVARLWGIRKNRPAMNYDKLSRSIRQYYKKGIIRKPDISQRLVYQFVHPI
The procedure, abridged: as §1

The target in the next assay is T5, ETV7 (Homo sapiens, UniProt Q9Y603 1-341).
T5 sequence: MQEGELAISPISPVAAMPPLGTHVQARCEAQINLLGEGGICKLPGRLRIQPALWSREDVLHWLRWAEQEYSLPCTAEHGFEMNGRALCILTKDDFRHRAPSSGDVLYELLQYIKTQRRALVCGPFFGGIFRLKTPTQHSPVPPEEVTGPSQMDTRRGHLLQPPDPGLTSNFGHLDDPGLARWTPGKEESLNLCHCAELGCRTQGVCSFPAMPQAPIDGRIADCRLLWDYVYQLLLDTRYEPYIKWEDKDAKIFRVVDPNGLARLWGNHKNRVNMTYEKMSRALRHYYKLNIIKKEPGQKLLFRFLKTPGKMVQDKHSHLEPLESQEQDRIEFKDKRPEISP
The method in brief: as §1

A further assay has as its target T6, ELF5 (Homo sapiens, UniProt Q9UKW6-2 1-255).
T6 sequence: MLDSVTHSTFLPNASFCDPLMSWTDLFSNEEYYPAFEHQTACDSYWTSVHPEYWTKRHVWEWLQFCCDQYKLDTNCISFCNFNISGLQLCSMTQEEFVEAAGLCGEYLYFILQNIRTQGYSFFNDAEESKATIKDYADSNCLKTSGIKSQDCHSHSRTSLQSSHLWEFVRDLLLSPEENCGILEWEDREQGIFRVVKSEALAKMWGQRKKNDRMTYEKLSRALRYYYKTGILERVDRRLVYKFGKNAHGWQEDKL
The procedure, abridged:
as §1

A further assay concerns the target T7, ETV3 (Homo sapiens, UniProt P41162-2 1-143).
T7 sequence: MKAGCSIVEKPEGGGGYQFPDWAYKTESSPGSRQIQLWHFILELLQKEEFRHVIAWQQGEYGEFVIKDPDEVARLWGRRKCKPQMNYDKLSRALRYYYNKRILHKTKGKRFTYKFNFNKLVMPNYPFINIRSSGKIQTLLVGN
The method in brief: as §1

Another assay deals with ETV6 (Homo sapiens, UniProt P41212 1-452). The procedure, abridged: as §1
Sequence of ETV6 (P41212 whole entry): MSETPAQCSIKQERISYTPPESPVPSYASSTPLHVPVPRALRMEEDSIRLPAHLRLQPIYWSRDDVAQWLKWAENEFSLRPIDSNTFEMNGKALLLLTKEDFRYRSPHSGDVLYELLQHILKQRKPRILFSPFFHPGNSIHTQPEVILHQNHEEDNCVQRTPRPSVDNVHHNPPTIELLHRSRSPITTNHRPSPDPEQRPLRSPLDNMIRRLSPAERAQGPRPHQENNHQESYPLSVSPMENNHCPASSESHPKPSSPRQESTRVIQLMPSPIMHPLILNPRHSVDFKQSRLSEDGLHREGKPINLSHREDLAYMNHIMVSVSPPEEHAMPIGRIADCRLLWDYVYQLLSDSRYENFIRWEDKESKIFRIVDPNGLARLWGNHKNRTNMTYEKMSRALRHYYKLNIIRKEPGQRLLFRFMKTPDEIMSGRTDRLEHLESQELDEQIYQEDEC

Consider CGTCAC, for which the binding signal was 1.15 fold enrichment (6-mer frequency, TF over GST control) with ERF; 1.15 fold enrichment (6-mer frequency, TF over GST control) in the assay with ETV3L; 1.27 fold enrichment (6-mer frequency, TF over GST control) in the assay with ETS2; 1.21 fold enrichment (6-mer frequency, TF over GST control) in the assay with SPDEF; 1.13 fold enrichment (6-mer frequency, TF over GST control) with ETV7; 1.16 fold enrichment (6-mer frequency, TF over GST control) in the assay with ELF5. For the same sequence, the binding signal in the assay with ETV3 is 1.11 fold enrichment (6-mer frequency, TF over GST control); with ETV6, 1.24 fold enrichment (6-mer frequency, TF over GST control).

As to TGGCAG, the binding signal with ERF is 1.11 fold enrichment (6-mer frequency, TF over GST control); in the assay with ETV3L, 1.12 fold enrichment (6-mer frequency, TF over GST control); in the assay with ETS2 it was 1.05 fold enrichment (6-mer frequency, TF over GST control); with SPDEF, 1.05 fold enrichment (6-mer frequency, TF over GST control); with ETV7, 1.04 fold enrichment (6-mer frequency, TF over GST control); with ELF5, 1.09 fold enrichment (6-mer frequency, TF over GST control). For the same sequence, the binding signal in the assay with ETV3 was 1.16 fold enrichment (6-mer frequency, TF over GST control); in the assay with ETV6, 1.09 fold enrichment (6-mer frequency, TF over GST control).

Regarding CCACCC, the binding signal in the assay with ERF was 1.24 fold enrichment (6-mer frequency, TF over GST control); in the assay with ETV3L it was 1.37 fold enrichment (6-mer frequency, TF over GST control); in the assay with ETS2, 1.18 fold enrichment (6-mer frequency, TF over GST control); with SPDEF it was 1.22 fold enrichment (6-mer frequency, TF over GST control); in the assay with ETV7, 1.09 fold enrichment (6-mer frequency, TF over GST control); with ELF5, 1.21 fold enrichment (6-mer frequency, TF over GST control). The binding signal with ETV3 is 1.28 fold enrichment (6-mer frequency, TF over GST control); with ETV6, 1.24 fold enrichment (6-mer frequency, TF over GST control).

Take CGGTCT: the binding signal with ERF was 1.21 fold enrichment (6-mer frequency, TF over GST control); with ETV3L, 1.15 fold enrichment (6-mer frequency, TF over GST control); with ETS2 it was 1.16 fold enrichment (6-mer frequency, TF over GST control); with SPDEF it was 1.09 fold enrichment (6-mer frequency, TF over GST control); with ETV7 it was 1.11 fold enrichment (6-mer frequency, TF over GST control); in the assay with ELF5, 1.1 fold enrichment (6-mer frequency, TF over GST control). Further, the binding signal in the assay with ETV3 was 1.22 fold enrichment (6-mer frequency, TF over GST control); with ETV6, 1.09 fold enrichment (6-mer frequency, TF over GST control).

Turning to CCGAAA, the binding signal with ERF was 1.22 fold enrichment (6-mer frequency, TF over GST control); with ETV3L, 1.2 fold enrichment (6-mer frequency, TF over GST control); with ETS2, 1.22 fold enrichment (6-mer frequency, TF over GST control); in the assay with SPDEF it was 1.17 fold enrichment (6-mer frequency, TF over GST control); in the assay with ETV7 it was 1.24 fold enrichment (6-mer frequency, TF over GST control); with ELF5, 1.18 fold enrichment (6-mer frequency, TF over GST control). Further, the binding signal with ETV3 was 1.19 fold enrichment (6-mer frequency, TF over GST control); with ETV6 it was 1.28 fold enrichment (6-mer frequency, TF over GST control).

As for TTCCTC, the binding signal with ERF is 2.13 fold enrichment (6-mer frequency, TF over GST control); with ETV3L, 2.21 fold enrichment (6-mer frequency, TF over GST control); with ETS2 it was 2.22 fold enrichment (6-mer frequency, TF over GST control); with SPDEF, 1.96 fold enrichment (6-mer frequency, TF over GST control); with ETV7 it was 1.96 fold enrichment (6-mer frequency, TF over GST control); in the assay with ELF5, 3.84 fold enrichment (6-mer frequency, TF over GST control). Moreover, the binding signal in the assay with ETV3 was 2.38 fold enrichment (6-mer frequency, TF over GST control); in the assay with ETV6, 2.48 fold enrichment (6-mer frequency, TF over GST control).

For the sequence TATTCG, the binding signal with ERF is 1.17 fold enrichment (6-mer frequency, TF over GST control); with ETV3L, 1.16 fold enrichment (6-mer frequency, TF over GST control); in the assay with ETS2, 1.13 fold enrichment (6-mer frequency, TF over GST control); in the assay with SPDEF, 1.1 fold enrichment (6-mer frequency, TF over GST control); in the assay with ETV7 it was 1.19 fold enrichment (6-mer frequency, TF over GST control); with ELF5, 1.09 fold enrichment (6-mer frequency, TF over GST control). For the same sequence, the binding signal was 1.19 fold enrichment (6-mer frequency, TF over GST control) with ETV3 and 1.02 fold enrichment (6-mer frequency, TF over GST control) with ETV6.

As for CCCACT, the binding signal with ERF is 1.42 fold enrichment (6-mer frequency, TF over GST control); with ETV3L it was 1.37 fold enrichment (6-mer frequency, TF over GST control); with ETS2, 1.32 fold enrichment (6-mer frequency, TF over GST control); with SPDEF, 1.27 fold enrichment (6-mer frequency, TF over GST control); with ETV7, 1.28 fold enrichment (6-mer frequency, TF over GST control); with ELF5, 1.31 fold enrichment (6-mer frequency, TF over GST control). Further, the binding signal with ETV3 is 1.32 fold enrichment (6-mer frequency, TF over GST control); in the assay with ETV6, 1.37 fold enrichment (6-mer frequency, TF over GST control).
